Measurements: PubChem BioAssay (Tox21)
Values joined by “and” are separate entries in the source; they are usually repeats but may differ in a detail not shown here. Equal entries are not always repeated. A number with no mark means an inactive call. Inconclusive results are not listed. A call without a number means that no potency is given here. Active and inactive are the calls of the source. Unless noted, the call rests on the fitted dose curve; in most records, active means well fitted curve in the direction sought with a large enough effect in the repeat runs; inconclusive means weak or mixed curves; inactive means no such curve, though single readings can be large; an effect the other way counts as inactive or inconclusive.

Columns and labels:
[1] = qHTS assay for small molecule agonists of the p53 signaling pathway (AID 651631; calls by dose curve; further: nearly all actives have a fitted effect of over 15% in size; further: potency means the concentration at half of the fitted maximal effect)
Procedure, shortened: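 HCT-116 p53RE-bla reporter line, 16 h compound treatment at 37 °C, then fluorescence after 2 h with B/G FRET substrate.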

[2] = qHTS assay for small molecules that induce genotoxicity in human embryonic kidney cells expressing luciferase-tagged ATAD5 (AID 651632); further: nearly all actives have a fitted effect of over 15% in size
Procedure, shortened: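 HEK293T cells carrying luciferase-tagged ATAD5 were given compound or DMSO vehicle and incubated 16 hr at 37C, 5% CO2. Luciferase activity was read after 30 min at room temperature with Amplite; a rise signals genotoxic stress.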

[3] = qHTS assay for small molecule agonists of the p53 signaling pathway - cell viability (AID 651633; calls by dose curve;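 further: p53RE-bla HCT reporter cells with a stable beta-lactamase p53 reporter; series mostly up to about 83 µM; nearly all actives have a fitted effect of over 30% in size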)
Procedure, shortened: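 Viability counter-read: CellTiter-Glo luminescence (30 min, room temperature) in the same p53RE-bla plates. These plates had been exposed to compounds for 16 h at 37 C.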

[4] = qHTS assay for small molecules that induce genotoxicity in human embryonic kidney cells expressing luciferase-tagged ATAD5 - cell viability (AID 651634; calls by dose curve; further: nearly all actives have a fitted effect of over 25% in size; further: potency means the concentration at half of the fitted maximal effect)
Procedure, shortened: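 HEK293T cells carrying luciferase-tagged ATAD5, 2,000 cells/well, exposed to compound for 15.5 hr at 37C. Viability read as live-cell protease activity by CellTiter-Fluor fluorescence after 30 min at 37C.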

[5] = qHTS assay for small molecule disruptors of the mitochondrial membrane potential - cell viability (AID 720634; calls by dose curve; further: nearly all actives have a fitted effect of over 20% in size; further: potency means the concentration at half of the fitted maximal effect;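 on activity change, negative = cytotoxicity: human HepG2 liver cancer cells; series mostly up to about 83 µM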)
Procedure, shortened: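 HepG2 cells, 2,000 per well, attached overnight, then treated 1 hr at 37 C, 5% CO2. Viability read as ATP by CellTiter-Glo luminescence after 30 min at room temperature. Read in the same wells as the m-MPI membrane-potential dye assay.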

[6] = qHTS assay for small molecule disruptors of the mitochondrial membrane potential (AID 720635); further: potency means the concentration at half of the fitted maximal effect
Procedure, shortened: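 Mitochondrial membrane potential tracked with Mito-MPS dye, red aggregates (ex 540/em 590 nm) against green monomers (ex 490/em 535 nm). Compound treatment 1 hr at 37C, dye 30 min in HepG2.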

[7] = qHTS assay to test for compound auto fluorescence at 590 nm (red) in HepG2 cells (AID 720674)
Procedure, shortened: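 1 hr compound incubation on HepG2 cells, 37 C, 5% CO2; plate read ex 540 nm / em 590 nm; intensities reported as Rose Bengal sodium equivalents.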

[8] = qHTS assay to test for compound auto fluorescence at 535 nm (green) in HepG2 cells (AID 720675)
[9] = qHTS assay to test for compound auto fluorescence at 460 nm (blue) in HEK293 cells (AID 720678)
Procedure, shortened: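 Cells were seeded and left to adhere for 4-5 hr at 37C. Compounds were then pin-transferred. After an overnight incubation at 37C under 5% CO2, intrinsic fluorescence at 405/460 nm was measured and referenced to triamterene.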

[10] = qHTS assay to test for compound auto fluorescence at 590 nm (red) in HEK293 cells (AID 720679)
Procedure, shortened: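 Each well held 2,000 HEK293 cells in medium containing 10% dialyzed FBS. Following 4-5 hr attachment at 37C, 23 nL test compound or DMSO was added; plates sat overnight, and red fluorescence (540/590nm) was recorded.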

[11] = qHTS assay to test for compound auto fluorescence at 535 nm (green) in HEK293 cells (AID 720680)
[12] = qHTS assay to test for compound auto fluorescence at 460 nm (blue) in HEK293 cell free culture (AID 720681)
Procedure, shortened: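 Blue fluorescence (Ex 405/Em 460 nm, triamterene-equivalent) was read immediately after pin transfer of compound or DMSO into medium (DMEM, 10% FBS) without cells.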

[13] = qHTS assay to test for compound auto fluorescence at 535 nm (green) in HEK293 cell free culture (AID 720682)
Procedure, shortened: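 Steps: dispense DMEM/10% FBS into empty wells; pin in compound or DMSO; measure fluorescence at 485/535 nm. Values are fluorescein equivalents.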

[14] = qHTS assay to test for compound auto fluorescence at 590 nm (red) in HEK293 cell free culture (AID 720683)
Procedure, shortened: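 Red-channel autofluorescence of compounds in culture medium (DMEM, 10% FBS), no cells, measured at 540/590 nm. Rose Bengal sodium is the reference fluorophore for equivalence.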

[15] = qHTS assay to test for compound auto fluorescence at 590 nm (red) in HepG2 cell free culture (AID 720684)
Procedure, shortened: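 Steps: dispense MEM/10% FBS medium, no cells; pin compound or DMSO vehicle; read red channel, Ex/Em 540/590 nm. Output given as Rose Bengal sodium equivalents.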

[16] = qHTS assay to test for compound auto fluorescence at 460 nm (blue) in HepG2 cell free culture (AID 720685)
Procedure, shortened: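 Compound (23 nL) or DMSO pinned into cell-free MEM with 10% FBS; blue fluorescence read at 405/460 nm excitation/emission, expressed as auto-fluorescence equivalency to triamterene.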

[17] = qHTS assay to test for compound auto fluorescence at 535 nm (green) in HepG2 cell free culture (AID 720686)
[18] = qHTS assay to test for compound auto fluorescence at 460 nm (blue) in HepG2 cells (AID 720687)
Procedure, shortened: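 Blue-channel autofluorescence (Ex/Em 405/460 nm, triamterene-equivalent) was measured after 1 hr compound exposure at 37 C, 5% CO2. Cells were HepG2, plated overnight at 37 C in MEM plus 10% FBS.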

[19] = target: Glucocorticoid receptor (Homo sapiens) (UniProt P04150); experiment: qHTS assay to identify small molecule agonists of the glucocorticoid receptor (GR) signaling pathway (AID 720691; active means well fitted activation curve with a large enough effect in the signal ratio in the repeat runs, not every such curve was filed as active; the % refers to the signal ratio)
Procedure, shortened: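 GR-bla HeLa cells carrying a GRE-driven beta-lactamase reporter, exposed to compounds for 18 h at 37 C. Reporter activation read as fluorescence after 2 h with LiveBLAzer B/G FRET substrate at room temperature.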

[20] = target: Glucocorticoid receptor (Homo sapiens) (UniProt P04150); experiment: qHTS assay to identify small molecule antagonists of the glucocorticoid receptor (GR) signaling pathway (AID 720692; active means well fitted inhibition curve with a large enough effect in the signal ratio in the repeat runs, not every such curve was filed as active; the % refers to the signal ratio)
Procedure, shortened: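 GR-bla HeLa cells carrying a GRE-driven beta-lactamase reporter received compound after 4 h plating, then dexamethasone (5 nM final). After 18 h at 37C, the FRET substrate was loaded for 2 h at room temperature and fluorescence read.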

Glucocorticoid receptor (Homo sapiens), sequence (P04150 whole entry, looked up): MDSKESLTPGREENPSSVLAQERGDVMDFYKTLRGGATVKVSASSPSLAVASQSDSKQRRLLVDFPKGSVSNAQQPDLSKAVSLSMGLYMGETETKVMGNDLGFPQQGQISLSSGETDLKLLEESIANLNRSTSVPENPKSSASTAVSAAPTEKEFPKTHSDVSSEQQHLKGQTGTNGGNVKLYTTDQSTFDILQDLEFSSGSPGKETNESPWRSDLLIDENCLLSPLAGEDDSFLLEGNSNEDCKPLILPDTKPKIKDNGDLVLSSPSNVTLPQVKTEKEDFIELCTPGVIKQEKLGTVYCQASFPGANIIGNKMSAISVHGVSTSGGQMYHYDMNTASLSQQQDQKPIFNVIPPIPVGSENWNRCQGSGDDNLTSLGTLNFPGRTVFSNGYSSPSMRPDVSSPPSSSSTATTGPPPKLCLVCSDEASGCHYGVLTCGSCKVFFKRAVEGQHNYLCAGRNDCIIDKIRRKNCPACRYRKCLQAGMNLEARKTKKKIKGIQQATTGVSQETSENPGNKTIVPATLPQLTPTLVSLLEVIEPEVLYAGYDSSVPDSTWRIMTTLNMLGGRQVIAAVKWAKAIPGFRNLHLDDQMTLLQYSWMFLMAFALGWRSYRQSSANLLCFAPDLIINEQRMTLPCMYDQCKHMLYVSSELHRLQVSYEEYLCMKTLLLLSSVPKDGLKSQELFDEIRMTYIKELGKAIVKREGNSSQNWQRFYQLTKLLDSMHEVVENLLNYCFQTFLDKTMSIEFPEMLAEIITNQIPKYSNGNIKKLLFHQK

CCOC(=O)CC(SP(=S)(OC)OC)C(=O)OCC (stereo not drawn)
Potency [1]: inactive
outcome [2]: inactive
Potency [3]: inactive
Potency [4]: inactive
Potency [5]: inactive
Potency [6]: inactive
outcome [7]: inactive
outcome [8]: inactive
outcome [9]: inactive
outcome [10]: inactive
outcome [11]: inactive
outcome [12]: inactive
outcome [13]: inactive
outcome [14]: inactive
outcome [15]: inactive
outcome [16]: inactive
outcome [17]: inactive
outcome [18]: inactive
Potency [19]: inactive
Potency [20]: inactive

NC1(c2ccccc2)CCCCC1
Potency [1]: inactive
outcome [2]: inactive
Potency [3]: inactive
Potency [4]: inactive
Potency [5]: inactive
outcome [7]: inactive
outcome [8]: inactive
outcome [9]: inactive
outcome [10]: inactive
outcome [11]: inactive
outcome [12]: inactive
outcome [13]: inactive
outcome [14]: inactive
outcome [16]: inactive
outcome [17]: inactive
outcome [18]: inactive

Clc1ccc(C(Cl)(Cl)Cl)cn1
Potency [1]: inactive
outcome [2]: inactive
Potency [3]: inactive
Potency [4]: inactive
Potency [5]: inactive
outcome [7]: inactive
outcome [8]: inactive
outcome [9]: inactive
outcome [10]: inactive
outcome [11]: inactive
outcome [12]: inactive
outcome [14]: inactive
outcome [15]: inactive
outcome [16]: inactive
outcome [17]: inactive
outcome [18]: inactive
Potency [19]: inactive
Potency [20]: inactive

CC(=O)CN(CC(C)=O)N=O
Potency [1]: inactive
outcome [2]: inactive
Potency [3]: inactive
Potency [4]: inactive
Potency [5]: inactive
outcome [7]: inactive
outcome [8]: inactive
outcome [9]: inactive
outcome [10]: inactive
outcome [11]: inactive
outcome [12]: inactive
outcome [14]: inactive
outcome [15]: inactive
outcome [16]: inactive
outcome [17]: inactive
outcome [18]: inactive
Potency [19]: inactive

ClCOCCl
Potency [1]: inactive
outcome [2]: inactive
Potency [3]: inactive
Potency [4]: inactive
Potency [5]: inactive
Potency [6]: inactive
outcome [7]: inactive
outcome [8]: inactive
outcome [9]: inactive
outcome [10]: inactive
outcome [12]: inactive
outcome [13]: inactive
outcome [14]: inactive
outcome [15]: inactive
outcome [16]: inactive
outcome [17]: inactive
outcome [18]: inactive
Potency [19]: inactive
Potency [20]: inactive

CCOP(=O)(CN(CCO)CCO)OCC
Potency [1]: inactive
outcome [2]: inactive
Potency [3]: inactive
Potency [4]: inactive
Potency [5]: inactive
Potency [6]: inactive
outcome [8]: inactive
outcome [9]: inactive
outcome [10]: inactive
outcome [11]: inactive
outcome [12]: inactive
outcome [13]: inactive
outcome [16]: inactive
outcome [17]: inactive
outcome [18]: inactive
Potency [19]: inactive
Potency [20]: inactive

CCSC(=O)Cl
Potency [1]: inactive
outcome [2]: inactive
Potency [3]: inactive
Potency [4]: inactive
Potency [5]: inactive
Potency [6]: inactive
outcome [7]: inactive
outcome [8]: inactive
outcome [9]: inactive
outcome [10]: inactive
outcome [11]: inactive
outcome [12]: inactive
outcome [13]: inactive
outcome [14]: inactive
outcome [15]: inactive
outcome [16]: inactive
outcome [17]: inactive
outcome [18]: inactive
Potency [19]: inactive
Potency [20]: inactive

Clc1nc(Cl)nc(Nc2ccccc2Cl)n1
Potency [1]: inactive
outcome [2]: inactive
Potency [3]: inactive
Potency [4]: inactive
Potency [5]: inactive
Potency [6]: inactive
outcome [7]: inactive
outcome [8]: inactive
outcome [9]: inactive
outcome [10]: inactive
outcome [11]: inactive
outcome [12]: inactive
outcome [13]: inactive
outcome [14]: inactive
outcome [15]: inactive
outcome [16]: inactive
outcome [17]: inactive
outcome [18]: inactive
Potency [19]: inactive
Potency [20]: inactive

CCNc1nc(NCC)nc(SC)n1
Potency [1]: inactive
outcome [2]: inactive
Potency [3]: inactive
Potency [4]: inactive
Potency [5]: inactive
Potency [6]: inactive
outcome [7]: inactive
outcome [8]: inactive
outcome [9]: inactive
outcome [10]: inactive
outcome [11]: inactive
outcome [12]: inactive
outcome [13]: inactive
outcome [14]: inactive
outcome [15]: inactive
outcome [17]: inactive
outcome [18]: inactive
Potency [19]: inactive
Potency [20]: inactive

C[C@H]1CCCC(=O)CCC/C=C/c2cc(O)cc(O)c2C(=O)O1
Potency [1]: 9.33 µM (active) and 22.4 µM (active)
outcome [2]: inactive
Potency [3]: inactive
Potency [4]: 20.9 µM (active)
Potency [5]: 11.7 µM (active) and 20 µM (active)
Potency [6]: 2.34 µM (active) and 4.47 µM (active)
outcome [7]: inactive
outcome [8]: inactive
outcome [9]: inactive
outcome [10]: inactive
outcome [11]: inactive
outcome [12]: inactive
outcome [13]: inactive
outcome [15]: inactive
outcome [16]: inactive
outcome [17]: inactive
outcome [18]: inactive

CN(C)C(=O)Oc1cc(OC(=O)N(C)C)cc(C(O)CNC(C)(C)C)c1 (stereo not drawn)
Potency [1]: inactive
outcome [2]: inactive
Potency [3]: inactive
Potency [4]: inactive
Potency [5]: inactive
fluorescence, relative to Rose Bengal [7]: 0.42% [at 18.6 µM]
fluorescence, % of fluorescein control [8]: 0.0476% [at 18.6 µM]
fluorescence, % of triamterene [9]: 0.0042% [at 18.6 µM]
fluorescence, % of fluorescent control [10]: 0.104% [at 18.6 µM]
fluorescence, % of fluorescein [11]: 0.102% [at 18.6 µM]
fluorescence, % of fluorescent control [12]: 0.0217% [at 18.6 µM]
activity change [13]: -0.0374% [at 18.6 µM]
fluorescence, % of fluorescent control [14]: -0.0016% [at 18.6 µM]
fluorescence, % of fluorescein control [17]: -0.0661% [at 18.6 µM]
fluorescence, % of fluorescent control [18]: 0.0969% [at 18.6 µM]
Potency [19]: inactive
Potency [20]: inactive

Brc1c(Br)c(Br)c(Br)c(Br)c1Br
activation [1]: -6.36% [at 8.3 µM]
activation [2]: 2.71% [at 8.08 µM]
activity change, negative = cytotoxicity [3]: 9.67% [at 8.08 µM]
activity, negative = cytotoxicity [4]: 13.6% [at 8.08 µM]
activity change, negative = cytotoxicity [5]: 4.11% [at 8.08 µM]
fluorescence, relative to Rose Bengal [7]: 0.167% [at 3.72 µM]
fluorescence, % of fluorescein control [8]: 0.0147% [at 3.72 µM]
fluorescence, % of triamterene [9]: 0.185% [at 3.72 µM]
fluorescence, % of fluorescent control [10]: -0.438% [at 3.72 µM]
fluorescence, % of fluorescein [11]: -0.0363% [at 3.72 µM]
fluorescence, % of fluorescent control [12]: 0.241% [at 3.72 µM]
activity change [13]: 0.039% [at 3.72 µM]
fluorescence, % of fluorescent control [14]: -0.398% [at 3.72 µM]
fluorescence, % of fluorescent control [16]: 0.0001% [at 3.72 µM]
fluorescence, % of fluorescein control [17]: 0.0083% [at 3.72 µM]
fluorescence, % of fluorescent control [18]: 0.182% [at 3.72 µM]
activation [19]: 0.883% [at 6.9 µM]
activity change, negative = inhibition [20]: 4.46% [at 7.04 µM]

CCC1(CC)C(=O)C=CNC1=O
Potency [1]: inactive
outcome [2]: inactive
Potency [3]: inactive
Potency [4]: inactive
Potency [5]: inactive
Potency [6]: inactive
outcome [8]: inactive
outcome [10]: inactive
outcome [12]: inactive
outcome [13]: inactive
outcome [14]: inactive
outcome [15]: inactive
outcome [16]: inactive
outcome [17]: inactive
outcome [18]: inactive
Potency [19]: inactive
Potency [20]: inactive

N=C(N)[Se]
Potency [1]: inactive
outcome [2]: inactive
Potency [3]: inactive
Potency [4]: inactive
Potency [5]: inactive
Potency [6]: inactive
outcome [7]: inactive
outcome [8]: inactive
outcome [9]: inactive
outcome [10]: inactive
outcome [12]: inactive
outcome [13]: inactive
outcome [14]: inactive
outcome [15]: inactive
outcome [16]: inactive
outcome [17]: inactive
outcome [18]: inactive
Potency [19]: inactive
